Compounds with a hit are over-represented: about 3.7% of the library has one in this group of screens.
D3 ag: agonists of human D3 dopamine receptor | max activation, % | hit rate 0.58% among 410,000 | P35462 | D3R DiscoveRx beta-arrestin cells, luminescence, 90 min; in the data active = max activation above about 30%; also: 0% is about no effect
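Cells at 1500/well, incubated overnight, then treated with pinned compounds (dopamine as control) for 90 min at 37 degrees C. DiscoveRx reagent added for 30 - 60 minutes at room temperature; luminescence read.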
RGS4 inh: inhibitors of human regulator of G protein signaling 4; Transcreener GDP fluorescence polarization, RGS4-accelerated GTP hydrolysis; Potency, µM (series often up to 114 µM), for inactives: top-dose activity change, negative = inhibition, hits mostly inhibitors; hit rate 0.039% among 390,000; AID 504845; also: potency is read from the fitted curve at half-maximal effect; % is scaled to controls: 0 for no effect and ±100 for the full control effect; nearly all actives have a fitted effect of over 75% in size
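MLSMR compounds (23 nl, pin-transferred) preincubated 10 min at room temperature with a 500nM (2x) first reagent, then RGS4 at 900nM (2x) plus Transcreener GDP mix added; fluorescence polarization (620/688 nm) read before and after 90 min at 30 °C.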
PTHR1 agonist: activates the human parathyroid hormone receptor PTHR1 | HEK293 GP2 PTHR1 cells, GloSensor cAMP luminescence, 1 h | Potency, µM (series often up to 115 µM), without a hit: top-dose activation, hits mostly activators | hit rate 0.075% among 410,000; also: potency is read from the fitted curve at half-maximal effect; nearly all actives have a fitted effect of over 55% in size
Target sequence (Q03431 whole entry, looked up): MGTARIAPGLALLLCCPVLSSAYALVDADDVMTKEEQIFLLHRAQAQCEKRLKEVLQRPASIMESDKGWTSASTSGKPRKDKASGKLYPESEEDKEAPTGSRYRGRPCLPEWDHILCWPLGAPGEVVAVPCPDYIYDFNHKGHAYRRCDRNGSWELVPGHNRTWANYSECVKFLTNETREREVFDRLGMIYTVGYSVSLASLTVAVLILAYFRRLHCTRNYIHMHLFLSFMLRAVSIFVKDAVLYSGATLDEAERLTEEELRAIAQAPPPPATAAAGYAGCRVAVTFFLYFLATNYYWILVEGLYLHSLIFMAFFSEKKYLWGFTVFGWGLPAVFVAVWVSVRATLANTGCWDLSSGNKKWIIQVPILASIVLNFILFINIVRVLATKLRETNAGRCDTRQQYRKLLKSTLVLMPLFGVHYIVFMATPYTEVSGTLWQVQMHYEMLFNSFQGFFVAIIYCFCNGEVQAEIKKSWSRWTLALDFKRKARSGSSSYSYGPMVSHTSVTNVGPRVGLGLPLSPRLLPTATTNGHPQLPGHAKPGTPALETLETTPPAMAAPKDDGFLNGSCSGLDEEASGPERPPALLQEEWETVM
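HEK-293-derived GP2 cells expressing PTHR1 and a GloSensor cAMP reporter, 3,000/well, plated overnight, given luciferin plus IBMX (each 0.5 mM as added) for 1 h at 37 °C, then compound for 1 h at 37 °C. Luminescence was read after 15 min at room temperature.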
BRCA1 expr up: activators of BRCA1 expression | MCF7-BRCA1-FFLuc reporter, luminescence, 48 h; response scale: scaled: vehicle 0%, 10 µM genistein 100% | Potency, µM (titrated, usually from 46.1 µM), for inactives: top-dose activation, hits mostly activators | hit rate 1.1% among 380,000 | AID 624202; also: potency is read from the fitted curve at half-maximal effect; nearly all actives have a fitted effect of over 80% in size
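48 h compound treatment of MCF7-BRCA1-FFLuc cells (phenol-red free MEM, 37 °C), then 15 min with luciferase substrate and luminescence imaging.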
DRD3 antagonist: antagonists of human D3 dopamine receptor. P35462. D3R cells, DiscoveRx beta-arrestin luminescence, antagonist mode; stronger effect = lower value. max response, negative = inhibition, %. hit rate 2.5% among 360,000. AID 652054; in the data active = max response below about -50%; inconclusive = no clear call, values can overlap the other calls; also: % is scaled to controls: 0 for no effect and ±100 for the full control effect
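Cells expressing the human receptor were seeded at 1500 cells/well, incubated overnight at 37 degrees C in 5% CO2, then exposed to library compounds with dopamine controls for 90 minutes at 37 degrees C before luminescent detection.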
B2AR arrestin: agonists driving beta-arrestin recruitment to human beta2-adrenergic receptor; P07550; beta-arrestin recruitment to beta2AR, cell-based reporter; Potency, µM (highest dose often 46.1 µM), inactives show at the highest dose activation, actives largely listed as activators; hit rate 0.02% among 330,000; AID 492947;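 also: potency is read from the fitted curve at half-maximal effect; 0% = DMSO controls and full agonism = EC100 isoproterenol or metaproterenol; nearly all actives have a fitted effect of over 65% in size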
An asterisk follows results filed as active; i = inactive; ? = inconclusive; · = no result shown; [ ] = another dose, or the depositor's remark. Unless noted, calls follow the shape of the dose curve; as a rule, active = well fitted curve in the direction sought with a large enough effect; inconclusive = small, poorly fitted or top-dose-only effect, or another doubt; inactive = no such curve, though single readings can be large; an effect the other way counts as inactive or inconclusive.

SMILES | D3 ag | RGS4 inh | PTHR1 agonist | BRCA1 expr up | DRD3 antagonist | B2AR arrestin
COc1cc(OC)c2c(=O)cc(-c3ccccc3)oc2c1 | 30 | -10% | -45% | 7.9µM* | -25 | 3%
Cc1ccc(N2C(=O)N(Cc3cc(=O)n4ccccc4n3)c3ccccc3S2(=O)=O)cc1Cl | -8 | -16% | -27% | · | · | ·
COCCC(=O)N1CCCC(CNS(=O)(=O)c2ccc(OC)cc2)C1 (stereo not given) | -3 | 23% | 24% | 6% | -63* | 0%
Cc1ccc(C)c(OCCOCCN2CC(C)OC(C)C2)c1C (stereo not given) | -5 | 28% | i | -1% | -75* | 0%
COc1ccc(CN(C)CC(=O)Nc2cc3oc4ccccc4c3cc2OC)c(OC)c1 | -8 | -15% | -62% | -56% | 29 | 0%
CN1CCN(C(=O)c2cc3sccc3n2CC(=O)c2ccccc2)CC1 | -38 | 6% | -16% | 1% | -62* | -1%
O=C1NC[C@H](CCCCN2C[C@H](Cc3ccc(O)cc3)N(Cc3ccccc3)C(=O)C2=O)N(CCc2ccc(O)cc2)C1=O | 37* | · | 5% | 15% | -27 | ·
CC(C)=CCC[C@](C)(OC1OC(COC2OCC(O)C(O)C2O)C(O)C(O)C1O)C1CC[C@]2(C)C1C(O)CC1[C@@]3(C)CCC(O[C@@H]4O[C@H](CO)C(O)C(O)C4O[C@@H]4OC(CO)C(O)C(O)C4O)C(C)(C)C3CC[C@]12C (stereo not given in full) | 10 | -15% | i | -11% | 1 | 0%
COc1ccc(C)cc1NC(=O)CCN1CCN(c2ccccc2)CC1 | 39* | 7% | -22% | -17% | ? | 0%
O=C(c1ccccc1Br)N1CCC(c2nc3ccccc3o2)CC1 | 8 | -6% | i | · | · | ·
COc1ccc(OCCC(=O)OCC(=O)c2ccc[nH]2)cc1 | 3 | 3% | -18% | -23% | 2 | 0%
CCN1C(=O)[C@@H]2[C@H](C1=O)[C@@H]1C(=O)Nc3ccccc3C(=O)N1[C@@H]2c1cccc(C)c1 | 45* | -20% | i | 0% | -28 | 5%
CCOC(=O)c1cccc(NC(=O)[C@@H](c2ccccc2)N2Cc3ccccc3C2=O)c1 | -3 | -1% | -37% | -16% | · | ·
O=C(OCn1ncc(Br)c(Br)c1=O)c1ccccc1Cl | -33 | -29% | -3%[57.5 µM] | -89% | -88* | 0%
COc1cc(COc2cc(N)c(Cl)cc2C(=O)CCC2CCN(CCNS(C)(=O)=O)CC2)cc(OC)c1 | · | 130%[56.9 µM] | · | · | · | ·
Oc1ccc(/C=N/NC(=S)N/N=C/c2ccc(O)cc2)cc1 | 5 | -1%[11.4 µM] | 1% | 8.9µM* | -3 | 0%
O=C(NCc1ccco1)c1ccc(-c2ccc(F)c(F)c2)c2ccoc12 | -7 | · | -46% | 0% | 0 | ·
CC(=O)c1ccc(OCCCC(=O)Nc2cccc(-c3nn[nH]n3)c2)cc1 | -33 | 4% | -5% | -6% | -21 | -1%
CCOC(=O)/C=C/[C@H]1CCc2cccc(C)c2O1 | 5 | 7% | -24% | 3% | -63* | 0%
CN(C)CCCN(C(=O)COc1ccccc1)c1nc2ccc(F)cc2s1 | -10 | -4% | -40% | 25% | -6 | 0%
CCc1ccc(N2C(=O)C(Cl)=C(Nc3ccc(C(=O)N4CCCC4)cc3)C2=O)cc1 | -14 | -10% | -91% | 0% | -57* | 0%
COc1ccc(-c2oc(=O)c3cc(OC)c(OC)cc3c2-c2ccc3c(c2)OCO3)cc1 | 11 | 10% | i | -40% | 13 | 0%
O=C(COC(=O)c1ccccc1OCC(=O)Nc1ccc(Br)cc1)Nc1ccccc1 | -4 | -9% | -21% | -14% | -51* | 0%
CC(=O)Nc1cccc(-c2ccnc3c2CC(C)(C(=O)NCCc2ccccc2)O3)c1 (stereo not given) | -10 | · | i | -11% | -17 | ·
Cc1cc(C(=O)NCCC2=CCCCC2)no1 | -3 | -11% | i | 10µM* | 2 | 0%
SMILES | D3 ag | RGS4 inh | PTHR1 agonist | BRCA1 expr up | DRD3 antagonist | B2AR arrestin
CC1=NNC(=O)/C1=C\c1cn(-c2ccccc2)nc1-c1ccc(F)cc1 | -3 | ? | -56% | -105% | -69* | 0%
CO/N=C(\C(=O)N[C@@H]1C(=O)N2C(C(=O)O)=C(CSc3nc(C)c(CC(=O)O)s3)CS[C@H]12)c1csc(N)n1 | 3 | · | · | · | · | ·
CCC1(C(=O)NC(=Nc2ccccc2)Nc2ccccc2)CCOC1=O (stereo not given) | 0 | -22% | i | -6% | 14 | ·
Nc1ccc(-c2nnn(Cc3ccccc3F)n2)cc1 | -6 | 4% | -66% | 11µM* | 3 | -1%
CN(C)CCCOC(=O)c1ccccc1Cl | -4 | 24% | i | -17% | ? | 0%
Cc1cc(-n2c(C)nc3ccccc3c2=O)ccc1NC(=O)c1cccc([N+](=O)[O-])c1C | -14 | -2% | -14% | 0% | · | ·
CCOC(=O)CC(NCc1ccc(OC)c(OCC)c1)c1ccc(C)cc1 (stereo not given) | -14 | ? | i | -18% | -51* | 0%
CCn1cc(CN2CCC(C(=O)Nc3cccc(-c4cccc(OC)c4)c3)CC2)c(C)n1 | -32 | -10% | i | 1% | ? | -1%
COc1ccc(C(=O)C(CN2CCOCC2)c2ccccc2)cc1 (stereo not given) | -17 | 13% | -19%[57.5 µM] | -97% | -22 | 0%
CN(CCCNC(=O)C1CCCN(S(=O)(=O)c2cnc[nH]2)C1)c1ccccc1 (stereo not given) | 2 | -18% | i | -11% | -8 | 0%
CCOC(=O)c1nnn(-c2nonc2N)c1-c1ccc(OC)cc1 | 3 | -11% | -13% | 5% | -54* | 0%
O=C(Nc1cccn2nc(COCCO)nc12)C(c1ccccc1)c1ccccc1 | 8 | · | 8% | 0% | 20 | ·
CCC1Oc2ccc(C)cc2N(CC(=O)NCCCN2CCN(Cc3ccccc3)CC2)C1=O (stereo not given) | -30 | 18% | 2%[57.5 µM] | 13% | -75* | 0%
Cc1ccc(NC(=O)Cn2cc(S(=O)(=O)N3CCCC3)c(S(=O)(=O)N3CCCC3)c2)cc1F | 3 | -18% | i | · | · | ·
COc1ccccc1NS(=O)(=O)c1ccc2oc(N)nc2c1 | -4 | -43% | -9% | -4% | 1 | 0%
CCCCN(C(=O)C1CC(=O)N(c2ccc3c(c2)OCCO3)C1)c1c(N)n(CCCC)c(=O)[nH]c1=O (stereo not given) | -5 | -12% | -15% | -2% | 5 | 0%
COc1ccccc1N1CCN(C2CCN(C(=O)c3cccs3)CC2)CC1 | -17 | 3% | -28% | -17% | -63* | 0%
O=C1OC(c2ccccc2)=N/C1=C\N1CCCCC1 | 3 | -12% | -8%[57.5 µM] | 7.9µM* | 7 | 0%
CCCn1ncc2c(Nc3ccc(C)c(C)c3)ncnc21 | 12 | -30% | -21% | 8.9µM* | 8 | 0%

High-throughput results from PubChem.
